Several values for one entry are separate records, joined by “and”; a condition that tells them apart may be missing. Identical values can stand only once. Records with an inconclusive call do not appear. A structure can be active in one record and inactive in another. Activity calls are given as the source filed them. How the source made its calls: active means hit-call score of the fitted dose curve at least 0.9, where 1 is the maximum; inconclusive means response in the unintended direction; inactive means score below 0.9.
molecular target: Bile acid receptor (Homo sapiens) (UniProt Q96RI1); assay: ATG_FXR_TRANS: Attagene TRANS-FACTORIAL HepG2 Assay for Farnesoid X Receptor (FXR) (AID 2282979); settings: HepG2 Attagene TRANS FXR-GAL4 reporter transcription;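 further: hits raise reporter mRNA above DMSO so AC50 marks FXR activation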
Sequence (Q96RI1 whole entry, looked up, the tested form may be a part): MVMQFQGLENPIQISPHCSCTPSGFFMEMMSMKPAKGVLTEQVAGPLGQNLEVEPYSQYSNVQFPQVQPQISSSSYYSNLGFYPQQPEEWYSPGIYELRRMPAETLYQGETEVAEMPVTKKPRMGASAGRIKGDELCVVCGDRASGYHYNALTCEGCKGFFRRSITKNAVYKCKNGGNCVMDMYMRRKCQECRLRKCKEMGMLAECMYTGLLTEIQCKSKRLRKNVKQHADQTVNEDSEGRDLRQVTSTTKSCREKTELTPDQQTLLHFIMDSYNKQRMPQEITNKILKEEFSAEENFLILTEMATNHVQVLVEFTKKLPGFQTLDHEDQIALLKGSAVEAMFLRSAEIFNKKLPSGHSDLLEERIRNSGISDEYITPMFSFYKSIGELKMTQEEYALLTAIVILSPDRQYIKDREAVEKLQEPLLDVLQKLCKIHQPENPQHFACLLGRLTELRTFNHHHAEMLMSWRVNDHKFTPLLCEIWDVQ
Experimental: ATG_TRANS is a cell-based, multiplexed-readout assay that uses HepG2, a human liver cell line, with measurements taken at 24 hours after chemical dosing in a 24-well plate.ATG_FXR_TRANS is one of 30 assay component(s) measured or calculated from the ATG_TRANS assay. It is designed to make measurements of mRNA induction, a form of inducible reporter, as detected with fluorescence intensity signals by Reverse transcription polymerase chain reaction (RT-PCR) and Capillary electrophoresis technology.Data from the assay component ATG_FXR_TRANS was analyzed into 1 assay endpoint. This assay endpoint, ATG_FXR_TRANS, was analyzed in the positive analysis fitting direction relative to DMSO as the negative control and baseline of activity. Using a type of inducible reporter, measures of mRNA for gain-of-signal activity can be used to understand the reporter gene at the transcription factor-level as they relate to the gene NR1H4. Furthermore, this assay endpoint can be referred to as a primary readout, because this assay has produced multiple assay endpoints where this one serves a reporter gene function. To generalize the intended target to other relatable targets, this assay endpoint is annotated to the nuclear receptor intended target family, where the subfamily is non-steroidal.
Human liver HepG2 cells are transiently transfected with multiple reporter transcription units (MRTUs) in 6-well plates using FuGene 6 reagent (Roche; 3 ml FuGene/1 mg DNA). The MRTU constructs are regulated by a cis-regulating element (promoter). […] A major difference between the CIS and TRANS system is that in CIS activities of endogenous TFs are measured, whereas the TRANS assay evaluates changes in activities of exogenous, chimeric NR-Gal4 proteins. […] At the end of 24 hour incubation, total RNA was isolated using TriZol reagent (Invitrogen). The isolated RNA is then reverse-transcribed using oligo(dT) primer and Mo-MLV reverse transcriptase (Invitrogen) with DNAse I (Ambion) treatment for 30 min. The one-tenth of the produced cDNA was amplified by PCR using Taq DNA polymerase (Invitrogen) and two reporter sequence-specific primers. The PCR products were fluorescently labeled by primer extension with 6-arboxyfluorescein (6-FAM) 5'-labeled reporter sequence-specific primer (2 min at 95 C, 20 s at 68 C and 10 min at 72 C) and these products were digested with 5U of HpaI (New England Biolabs) for 2h at 37 C. The fragments were purified using Qiaquick PCR columns (Qiagen), analyzed on an ABI 3130xL genetic analyzer (Applied Biosystems) with peak positions identified by using a set of X-rhodamine (ROX)-labeled MapMarker1000 molecular weight standards (BioVentures). The raw capillary electrophoresis data was processed using Attagraph software (Attagene).

Row | SMILES | AC50 | outcome
1 | ClC1C(Cl)C(Cl)C(Cl)C(Cl)C1Cl (stereo not drawn) | 139 µM (active) | inactive
2 | CCC(C)(NC(=O)c1cc(Cl)c(C)c(Cl)c1)C(=O)CCl (stereo not drawn) |  | inactive
3 | O=C(Nc1ccccc1)Nc1cnns1 |  | inactive
4 | CNC(=O)/C=C(\C)OP(=O)(OC)OC |  | inactive
5 | Oc1cc(Cl)ccc1Oc1ccc(Cl)cc1Cl | 11.1 µM (active) and 17.1 µM (active) | inactive
6 | CCOc1nc(NC)nc(NC(=O)NS(=O)(=O)c2ccccc2C(=O)OC)n1 |  | inactive
7 | CCCN(CCOc1c(Cl)cc(Cl)cc1Cl)C(=O)n1ccnc1 |  | inactive
8 | COC(=O)c1ccccc1CS(=O)(=O)NC(=O)Nc1nc(OC)cc(OC)n1 |  | inactive
9 | CCN(CC)C(=O)SCc1ccc(Cl)cc1 |  | inactive
10 | COc1nn(CSP(=S)(OC)OC)c(=O)s1 |  | inactive
11 | O=[N+]([O-])/N=C1\NCCN1Cc1ccc(Cl)nc1 |  | inactive
12 | COc1cc(OC)nc(NC(=O)NS(=O)(=O)c2cc(NC=O)ccc2C(=O)N(C)C)n1 |  | inactive
13 | CCc1ccc(C(=O)NN(C(=O)c2cc(C)cc(C)c2)C(C)(C)C)cc1 |  | inactive
14 | CCS(=O)(=O)c1cccnc1S(=O)(=O)NC(=O)Nc1nc(OC)cc(OC)n1 |  | inactive
15 | CNC(=O)Oc1cccc(N=CN(C)C)c1 |  | inactive
16 | N#Cc1c(Cl)c(Cl)c(Cl)c(C#N)c1Cl |  | inactive

From PubChem BioAssay (EPA / NIEHS)
